Experimental data: PubChem BioAssay (NCATS)
Results filed as inconclusive are left out. Calls of active or inactive are those of the source. Unless noted, calls follow the shape of the dose curve; as a rule, active = well fitted cell-killing curve with a large enough effect; inconclusive = small, poorly fitted or top-dose-only effect, or effect the other way; inactive = no such curve, though single readings can be large or run the other way.

Tests used:
[1] = Quantitative High-Throughput drug screen in 47 multiple myeloma cell lines against the NCATS MIPE library collection: KMS34_JCRB cell viability assay (AID 1918985); also: potency is read from the fitted curve at half-maximal effect; nearly all actives have a fitted effect of over 40% in size
Summary of the method: (§1)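 Inhibition of viability over 48 h was scored by ATP content (CellTiter-Glo) in 500-cell wells. Zero and full viability were defined by media-only and DMSO-only wells.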

[2] = Quantitative High-Throughput drug screen in 47 multiple myeloma cell lines against the NCATS MIPE library collection: OCIMY7_PLB cell viability assay (AID 1918987); also: potency is read from the fitted curve at half-maximal effect; nearly all actives have a fitted effect of over 65% in size
Summary of the method: as §1

[3] = Quantitative High-Throughput drug screen in 47 multiple myeloma cell lines against the NCATS MIPE library collection: OCIMY5_PLB cell viability assay (AID 1918988); also: potency is read from the fitted curve at half-maximal effect; nearly all actives have a fitted effect of over 65% in size
Summary of the method: as §1

[4] = Quantitative High-Throughput drug screen in 47 multiple myeloma cell lines against the NCATS MIPE library collection: OPM1_PLB cell viability assay (AID 1918989); also: potency is read from the fitted curve at half-maximal effect; nearly all actives have a fitted effect of over 40% in size
Summary of the method: as §1

[5] = Quantitative High-Throughput drug screen in 47 multiple myeloma cell lines against the NCATS MIPE library collection: SKMM1_PLB cell viability assay (AID 1919863); conditions: SKMM1 myeloma viability, CellTiter-Glo ATP, 48 h; viability: stronger effect = lower value; also: potency is read from the fitted curve at half-maximal effect; nearly all actives have a fitted effect of over 35% in size
Summary of the method: as §1

[6] = Quantitative High-Throughput drug screen in 47 multiple myeloma cell lines against the NCATS MIPE library collection: U266_ATCC cell viability assay (AID 1919864); also: potency is read from the fitted curve at half-maximal effect; nearly all actives have a fitted effect of over 35% in size
Summary of the method: as §1

[7] = Quantitative High-Throughput drug screen in 47 multiple myeloma cell lines against the NCATS MIPE library collection: XG6_PLB cell viability assay (AID 1919865); also: potency is read from the fitted curve at half-maximal effect; nearly all actives have a fitted effect of over 40% in size
Summary of the method: as §1

[8] = Quantitative High-Throughput drug screen in 47 multiple myeloma cell lines against the NCATS MIPE library collection: XG1_PLB cell viability assay (AID 1919866); also: potency is read from the fitted curve at half-maximal effect; nearly all actives have a fitted effect of over 35% in size
Summary of the method: as §1

[9] = Quantitative High-Throughput drug screen in 47 multiple myeloma cell lines against the NCATS MIPE library collection: VP6_DJ cell viability assay (AID 1919867); also: potency is read from the fitted curve at half-maximal effect; nearly all actives have a fitted effect of over 40% in size
Summary of the method: as §1

[10] = Quantitative High-Throughput drug screen in 47 multiple myeloma cell lines against the NCATS MIPE library collection: UTMC2_PLB cell viability assay (AID 1919868); conditions: CellTiter-Glo ATP luminescence, 48 h; viability (% of DMSO control): at 45.8 µM (top of the series) unless noted; also: potency is read from the fitted curve at half-maximal effect; nearly all actives have a fitted effect of over 55% in size
Summary of the method: as §1

[11] = Quantitative High-Throughput drug screen in 47 multiple myeloma cell lines against the NCATS MIPE library collection: PE2_PLB cell viability assay (AID 1919869); also: potency is read from the fitted curve at half-maximal effect; nearly all actives have a fitted effect of over 35% in size
Summary of the method: as §1

[12] = Quantitative High-Throughput drug screen in 47 multiple myeloma cell lines against the NCATS MIPE library collection: PCM6_Riken cell viability assay (AID 1919870); also: potency is read from the fitted curve at half-maximal effect; nearly all actives have a fitted effect of over 30% in size
Summary of the method: as §1

[13] = Quantitative High-Throughput drug screen in 47 multiple myeloma cell lines against the NCATS MIPE library collection: RPMI8226_ATCC cell viability assay (AID 1919871); also: potency is read from the fitted curve at half-maximal effect; nearly all actives have a fitted effect of over 30% in size
Summary of the method: as §1

[14] = Quantitative High-Throughput drug screen in 47 multiple myeloma cell lines against the NCATS MIPE library collection: OPM2_DSMZ cell viability assay (AID 1919872); also: potency is read from the fitted curve at half-maximal effect; nearly all actives have a fitted effect of over 30% in size
Summary of the method: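 CellTiter-Glo luminescence (ATP) after 48 h compound exposure, 37C/5% CO2; 500 cells/well; MIPE 4.0 approved/investigational drugs pinned in; DMSO = 100%, media only = 0% viability.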

[15] = Quantitative High-Throughput drug screen in 47 multiple myeloma cell lines against the NCATS MIPE library collection: KMS11_JCRBsus cell viability assay (AID 1919873); also: potency is read from the fitted curve at half-maximal effect; nearly all actives have a fitted effect of over 50% in size
Summary of the method: as §1

[16] = Quantitative High-Throughput drug screen in 47 multiple myeloma cell lines against the NCATS MIPE library collection: KMS28BM_JCRB cell viability assay (AID 1919874)
Summary of the method: as §1

[17] = qHTS for identification of novel therapeutic agents for treatment of microphthalmiaassociated transcription factor (MiT) renal cell carcinoma (RCC) (AID 1963991; calls by dose curve; also: potency is read from the fitted curve at half-maximal effect;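 as to z-score: curves scaled with 100% = DMSO viability and 0% = empty wells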); conditions: CellTiter-Glo, 48 h; for Potency: active = Z-AUC below -0.8 in all three lines; for z-score: stronger effect = lower value
Summary of the method: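 UOK109/UOK124/UOK145 (TFE3 fusions, three partners); 500 cells/well; MIPE v4.0, 1912 cpds, 11 conc.; 48 h, 37 C; CellTiter-Glo, 15 min RT; lum. Norm.: DMSO 100%, empty 0%.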

[18] = qHTS drug screen for cell cycle checkpoint inhibitors in PARPi-resistant BRCA-mutant ovarian cancer cell lines. (AID 1963452; calls by dose curve); conditions: PEO1/OlaR viability, CellTiter-Glo luminescence, 96 h, stronger effect = lower value
Summary of the method: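 PEO1, PEO4 and PEO1/OlaR ovarian cancer cells, 600 per well, exposed 96 h at 37C to a dilution series. Viability read by CellTiter-Glo luminescence, normalized to DMSO and empty wells; activity summarized as Z-AUC.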

[19] = TFE3-RCC UOK109 viability, measured here: UOK109 Z-AUC
[20] = TFE3-RCC viability, measured here: UOK124 Z-AUC
[21] = TFE3-RCC viability, measured here: UOK145 Z-AUC
[22] = measured here: PEO1 parental Z-AUC

Cc1ccc(NC(=O)C2(c3ccc4c(c3)OC(F)(F)O4)CC2)nc1-c1cccc(C(=O)O)c1
-1.92: z-score [17, 20]
-2.27: z-score [17, 19]
-1.79: z-score [17, 21]
active: Potency [1] 0.0935 µM | Potency [2] 0.132 µM | Potency [3] 0.0469 µM | Potency [4] 0.148 µM | Potency [5] 0.0743 µM | Potency [6] 0.0296 µM | Potency [7] 0.0662 µM | Potency [8] 0.0469 µM | Potency [9] 0.0469 µM | Potency [10] 0.0833 µM | Potency [11] 0.105 µM | Potency [12] 0.0332 µM | Potency [13] 0.0935 µM | Potency [14] 0.0743 µM | Potency [15] 0.0469 µM | Potency [16] 0.0418 µM | Potency ([17]; TFE3-RCC UOK109 viability) 0.235 µM

Nc1ccc(C(=O)c2cc3c(ccc4ccccc43)[nH]2)cc1
-0.727: Z-AUC [18, 22]
-0.792: Z-AUC ([18]; measured here: PEO4 Z-AUC)
inactive: Z-AUC [18] -0.0185
active: Potency [1] 4.18 µM | Potency [2] 0.743 µM | Potency [3] 2.64 µM | Potency [4] 7.43 µM | Potency [5] 2.96 µM | Potency [6] 14.8 µM | Potency [8] 0.662 µM | Potency [9] 3.72 µM | Potency [10] 9.35 µM | Potency [11] 2.96 µM | Potency [14] 6.62 µM | Potency [15] 0.743 µM | Potency [16] 0.935 µM

Cc1cc(CN2CCN(c3c(Br)cnc4nc(-c5ccc(N6CCN(C)CC6)cc5)[nH]c34)CC2)no1
-0.2: Z-AUC ([18]; measured here: PEO4 Z-AUC)
0.0389: Z-AUC [18, 22]
inactive: Z-AUC [18] 0.133
active: Potency [1] 5.9 µM | Potency [2] 1.05 µM | Potency [3] 7.43 µM | Potency [5] 10.5 µM | Potency [7] 2.35 µM | Potency [8] 2.09 µM | Potency [9] 3.32 µM | Potency [10] 10.5 µM | Potency [11] 6.62 µM | Potency [12] 3.32 µM | Potency [13] 29.6 µM | Potency [14] 18.7 µM | Potency [15] 1.05 µM | Potency [16] 2.96 µM

COc1cc(=C2C=c3ccccc3=N2)[nH]c1=Cc1[nH]c(C)cc1C
active: Potency [1] 1.48 µM | Potency [2] 1.48 µM | Potency [3] 0.833 µM | Potency [4] 5.9 µM | Potency [5] 4.18 µM | Potency [7] 5.9 µM | Potency [8] 2.09 µM | Potency [9] 1.66 µM | Potency [10] 2.09 µM | Potency [11] 1.48 µM | Potency [13] 1.66 µM | Potency [14] 4.18 µM | Potency [15] 1.05 µM | Potency [16] 0.935 µM | Potency ([17]; TFE3-RCC UOK109 viability) 8.33 µM
-0.978: z-score [17, 20]
-0.974: z-score [17, 21]
-1.08: z-score [17, 19]

CCOC(=O)C1=C(C)NC2=C(C(=O)CC(C)(C)C2)C1c1ccc(-c2ccccc2)cc1 (centres undefined)
active: Potency [1] 18.7 µM | Potency [2] 3.72 µM | Potency [3] 20.9 µM | Potency [4] 16.6 µM | Potency [5] 23.5 µM | Potency [10] 18.7 µM | Potency [11] 20.9 µM | Potency [12] 20.9 µM | Potency [13] 23.5 µM | Potency [15] 18.7 µM
0.756: Z-AUC [18, 22]
0.977: Z-AUC ([18]; measured here: PEO4 Z-AUC)
inactive: Z-AUC [18] 0.483

C=CC(=O)Nc1cccc(Oc2nc(Nc3ccc(N4CCN(C)CC4)cc3OC)ncc2Cl)c1
-0.879: Z-AUC [18, 22]
active: Potency [1] 16.6 µM | Potency [2] 0.001 µM | Potency [3] 0.0026 µM | Potency [4] 0.662 µM | Potency [6] 23.5 µM | Potency [8] 0.0047 µM | Potency [11] 0.526 µM | Potency [12] 7.43 µM | Potency [15] 13.2 µM | Potency [16] 20.9 µM
-0.954: Z-AUC ([18]; measured here: PEO4 Z-AUC)
inactive: Z-AUC [18] -0.915

C[C@@]12O[C@@H](C[C@]1(O)CO)n1c3ccccc3c3c4c(c5c6ccccc6n2c5c31)CNC4=O
-1.64: z-score [17, 19]
-1.26: z-score [17, 21]
-0.853: z-score [17, 20]
active: Potency [1] 0.526 µM | Potency [2] 0.0662 µM | Potency [3] 0.526 µM | Potency [4] 0.264 µM | Potency [5] 5.26 µM | Potency [7] 0.209 µM | Potency [8] 0.132 µM | Potency [9] 0.264 µM | Potency [10] 0.118 µM | Potency [11] 0.118 µM | Potency [13] 1.32 µM | Potency [14] 1.48 µM | Potency [15] 0.418 µM | Potency [16] 0.833 µM | Potency ([17]; TFE3-RCC UOK109 viability) 5.26 µM
inactive: Z-AUC [18] -1.24
-0.928: Z-AUC ([18]; measured here: PEO4 Z-AUC)
-0.538: Z-AUC [18, 22]

COc1ccc(C(=O)CC2(O)C(=O)Nc3c(Cl)ccc(Cl)c32)cc1 (centres undefined)
inactive: Z-AUC [18] -0.119
-0.085: Z-AUC ([18]; measured here: PEO4 Z-AUC)
-0.455: Z-AUC [18, 22]
active: Potency [1] 2.96 µM | Potency [2] 0.526 µM | Potency [3] 1.87 µM | Potency [4] 9.35 µM | Potency [5] 1.18 µM | Potency [7] 0.833 µM | Potency [8] 0.833 µM | Potency [10] 4.18 µM | Potency [11] 4.18 µM | Potency [13] 2.64 µM | Potency [15] 1.32 µM

Cn1cncc1[C@@](N)(c1ccc(Cl)cc1)c1ccc2c(c1)c(-c1cccc(Cl)c1)cc(=O)n2C
0.145: Z-AUC [18, 22]
-0.275: Z-AUC ([18]; measured here: PEO4 Z-AUC)
inactive: Z-AUC [18] -0.153
active: Potency [1] 0.833 µM | Potency [2] 0.0148 µM | Potency [3] 7.43 µM | Potency [4] 16.6 µM | Potency [5] 13.2 µM | Potency [8] 0.332 µM | Potency [9] 14.8 µM | Potency [10] 0.833 µM | Potency [11] 16.6 µM | Potency [12] 20.9 µM | Potency [13] 5.26 µM | Potency [14] 11.8 µM | Potency [15] 7.43 µM | Potency [16] 20.9 µM
